# PubChem BioAssay (NCI)
# Where “and” joins values, the source holds several entries; their conditions need not be identical. Equal values may be shown once. The panel holds about 83,000 compounds, 20% with a hit somewhere; the sample as a whole holds those more often.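 Percent growth is the endpoint: 0 to 100 indicates growth inhibition (40 means 60% inhibition), 0 means no net growth, and negative values indicate cell death.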 Calls of active or inactive are those of the source. The calls were made as follows: active = growth percent below 10; inactive = the rest.
# Tests used:
# Experiment in all cases: NCI-60 one-dose screen, 48 h (100 = growth as untreated, 0 = no growth, -100 = all killed)
# Conditions in all cases: 10 µM unless noted
# [1] = test system: HCT-15 colon
# [2] = test system: HT29 colon
# [3] = test system: SNB-75 CNS
# [4] = test system: SNB-19 CNS
# [5] = test system: U251 CNS
# [6] = test system: PC-3 prostate
# [7] = test system: SK-MEL-5 melanoma
# [8] = test system: UACC-62 melanoma
# [9] = test system: LOX IMVI melanoma
# [10] = test system: SK-MEL-28 melanoma
SMILES,growth [1],growth [2],growth [3],growth [4],growth [5],growth [6],growth [7],growth [8],growth [9],growth [10]
O=C(Nc1ncc(Cc2cccc(C(F)(F)F)c2)s1)c1ccc(-n2cnnn2)cc1,38.7% (inactive),62% (inactive),83.4% (inactive),59.7% (inactive),64.4% (inactive),54.1% (inactive),37.8% (inactive),19.8% (inactive),46.6% (inactive),52.7% (inactive)
O=Nc1c(O)ccc2ccccc12,43% (inactive) and 103% (inactive),24.7% (inactive) and 109% (inactive),114% (inactive),105% (inactive) and 106% (inactive),99.4% (inactive),6.57% (active) and 72.4% (inactive),80.9% (inactive) and 82.8% (inactive),21.2% (inactive) and 87.4% (inactive),3.68% (active) and 73.6% (inactive),83% (inactive) and 102% (inactive)
COc1cc(NS(=O)(=O)C(C)C)cc(-c2cc(-c3ccc(N4CCNCC4)cc3)cnc2N)c1,112% (inactive),31.9% (inactive),53.7% (inactive),94.2% (inactive),77.1% (inactive),72% (inactive),102% (inactive),110% (inactive),67.3% (inactive),107% (inactive)
COCCOc1cc2ncnc(N3CCN(S(=O)(=O)c4ccccc4Cl)CC3)c2cc1OCCOC,52.3% (inactive),81.8% (inactive),88.2% (inactive),86.1% (inactive),90.1% (inactive),71.2% (inactive),58.8% (inactive),61% (inactive),83.1% (inactive),82.8% (inactive)
[2H]C([2H])([2H])Oc1cc(F)ccc1/C=C/C(=O)/C=C(/C=C/c1ccc(F)cc1OC([2H])([2H])[2H])OB(F)F,25.3% (inactive),32.4% (inactive),81.1% (inactive),56.9% (inactive),31.7% (inactive),43.8% (inactive),30.6% (inactive),20.9% (inactive),2.12% (active),29.5% (inactive)
CC(=O)N1N=C(c2ccc(Nc3nc(Nc4ccc(F)cc4)nc(Nc4ccc(Cl)cc4)n3)cc2)CC1c1ccc(N(C)C)cc1 (stereo not given),38.4% (inactive),36.8% (inactive),40.3% (inactive),59.2% (inactive),53.7% (inactive),22.2% (inactive),32.4% (inactive),35.2% (inactive),63.1% (inactive),60% (inactive)
[Cu+].[NH-][C@H]1C[N-]C(=O)[C@H]([C@H]2CCN=C(N)N2)[N-]C(=O)/C(=C\NC(N)=O)[N-]C(=O)[C@H](CNC(=O)C[C@@H](N)CCCN)[N-]C(=O)[C@H](CO)[N-]C1=O,100% (inactive),104% (inactive),88.2% (inactive),103% (inactive),101% (inactive),96% (inactive),109% (inactive),92.1% (inactive),98.7% (inactive),110% (inactive)
O=C1Nc2ccccc2/C1=C/c1cccn1CCCCCn1c2ccccc2c(=O)c2ccccc21,28.9% (inactive),89.5% (inactive),86.7% (inactive),95.3% (inactive),93.4% (inactive),42% (inactive),32.2% (inactive),48.2% (inactive),80.3% (inactive),88.1% (inactive)
Cc1ccc(/C=C2\COc3ccc(O)c(O)c3C2=O)cc1,-16.5% (active),12.9% (inactive),13.5% (inactive),24.8% (inactive),-3.38% (active),-10.4% (active),1.84% (active),-19.7% (active),-83.3% (active),35.6% (inactive)
O=C(/C=C/c1cccs1)Nc1ncc(Cc2ccc(Cl)c(Cl)c2)s1,28.9% (inactive),24.2% (inactive),64% (inactive),71.1% (inactive),59% (inactive),77.6% (inactive),41.6% (inactive),17.6% (inactive),23.3% (inactive),63.6% (inactive)
COc1ccc(C(CC(=O)c2ccc3c(c2)OCO3)C(=O)O)cc1OC (stereo not given),122% (inactive) and 109% (inactive),103% (inactive) and 96.3% (inactive),110% (inactive) and 88.3% (inactive),110% (inactive) and 97.6% (inactive),102% (inactive),87.4% (inactive) and 105% (inactive),108% (inactive) and 102% (inactive),111% (inactive) and 112% (inactive),95.6% (inactive) and 98.4% (inactive),122% (inactive) and 106% (inactive)
BrC1=C(Br)C(Br)(Br)C(Br)=C1Br,60.8% (inactive),63.9% (inactive),72.7% (inactive),92.3% (inactive),91.9% (inactive),84.6% (inactive),102% (inactive),71% (inactive),45.5% (inactive),93% (inactive)
COc1cc(F)c(/C=C/c2cc(/C=C/c3cc(OC)c(OC)cc3F)n(-c3cc(F)cc(F)c3)n2)cc1OC,11.5% (inactive),22.9% (inactive),105% (inactive),56.7% (inactive),-1.48% (active),10.4% (inactive),23.6% (inactive),26.8% (inactive),18.6% (inactive),-28.1% (active)
COc1ccc(-c2cc(-c3cccnc3)nc3sc4c(Cl)nnnc4c23)cc1OC,69.9% (inactive),87.9% (inactive),81.5% (inactive),95.6% (inactive),92.1% (inactive),81.1% (inactive),84.4% (inactive),81% (inactive),36.4% (inactive),112% (inactive)
Cc1nn(-c2nc(-c3cc4ccccc4oc3=O)cs2)c(C)c1N=Nc1ccccc1,106% (inactive),103% (inactive),89.4% (inactive),101% (inactive),88.8% (inactive),106% (inactive),101% (inactive),86.6% (inactive),96.7% (inactive),108% (inactive)
COc1cc(-c2[nH]ncc2Nc2ccc(Cl)cc2)cc(OC)c1OC,59.7% (inactive),74.2% (inactive),59.8% (inactive),74.2% (inactive),68.9% (inactive),59.9% (inactive),43.6% (inactive),40% (inactive),55.8% (inactive),82.1% (inactive)
[2H]C([2H])([2H])Oc1cccc(/C=C/C(=O)/C=C(/C=C/c2cccc(OC([2H])([2H])[2H])c2OC([2H])([2H])[2H])OB(F)F)c1OC([2H])([2H])[2H],58.3% (inactive),86.3% (inactive),55.2% (inactive),89.1% (inactive),58.8% (inactive),74.3% (inactive),98.6% (inactive),66.6% (inactive),54.6% (inactive),88.5% (inactive)
CCOC(=O)n1cc(-c2nonc2-c2cn(C)c3ccc(OC)cc23)c2cc(F)ccc21,69.2% (inactive),71.1% (inactive),70.2% (inactive),76.1% (inactive),83.1% (inactive),65% (inactive),92% (inactive),52.6% (inactive),72.2% (inactive),99.6% (inactive)
COc1ccc(-c2ccccc2)cc1-c1c(Nc2cc(Cl)cc(Cl)c2O)c(=O)c1=O,10.2% (inactive),44.6% (inactive),-8.42% (active),10.9% (inactive),6.59% (active),12.5% (inactive),-40.7% (active),10.6% (inactive),7.28% (active),20% (inactive)
NCCOCCOc1ccccc1,104% (inactive),97.6% (inactive),106% (inactive),106% (inactive),96.1% (inactive),90.5% (inactive),114% (inactive),102% (inactive),102% (inactive),107% (inactive)
C/C=C(/C)C(=O)O[C@@H]1CC(C)(C)CC2C34OC(=O)[C@@]21CC[C@@]3(C)[C@]1(C)CCC2C(C)(C)C(=O)CC[C@]2(C)C1C[C@@H]4Cl (stereo not given in full),99.3% (inactive),98% (inactive),76% (inactive),92% (inactive),92.1% (inactive),80.4% (inactive),98.4% (inactive),85.3% (inactive),94.1% (inactive),102% (inactive)
Cc1ccc(-c2nc3nc(-c4ccc(F)cc4)nc(N4CCCNCC4)c3o2)cc1,-84.5% (active),-81.6% (active),-96% (active),-94.4% (active),-93.2% (active),-85.2% (active),-87.4% (active),-82.3% (active),-88.6% (active),-93.8% (active)
O=[N+]([O-])c1ccc2[nH]c3nccc(NCc4cccc(Cl)c4)c3c2c1,83.2% (inactive),76.3% (inactive),7.78% (active),53.3% (inactive),43.1% (inactive),67.5% (inactive),83.7% (inactive),82.2% (inactive),81.4% (inactive),101% (inactive)
CCCCCCCCCCCCCCCC(=O)O[C@@H]1[C@@H](O)[C@@H](O)C([C@H](NC(=O)[C@@H]2C[C@@H](CCC)CN2C)[C@H](C)Cl)O[C@@H]1SC (stereo not given in full),99.9% (inactive),111% (inactive),96.2% (inactive),101% (inactive),102% (inactive),97.6% (inactive),99.9% (inactive),104% (inactive),105% (inactive),112% (inactive)
COc1ccc(C2Nc3nc(SC)nc(N)c3N=C3c4ccccc4CCC32)cc1 (stereo not given),75.9% (inactive),69.9% (inactive),92.5% (inactive),104% (inactive),95% (inactive),54.7% (inactive),80.2% (inactive),85.3% (inactive),89.9% (inactive),103% (inactive)
